Assay [1] in a line: small molecules captured by biotinylated probe aFSTL3 – biochemical, small-molecule microarray, fluorescence 635/667, stem cell growth factor project, primary screen (AID 1064).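 Also: measures binding of the biotinylated anti-FSTL3 antibody to printed compounds.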 The conditions noted are these: higher = more signal.
Assay [2] is described as follows: binders from COS7 lysate, DM2A8 probe, primary screen, torsin A project, cell lysate, small-molecule microarray, fluorescence 635/667 (AID 1065). The conditions noted are these: higher = more signal, COS7 lysate expressing mutant human TOR1A.
A short description of assay [3]: small molecules captured by biotinylated probe aFGF2 – biochemical, small-molecule microarray, fluorescence 635/667, stem cell growth factor project, primary screen (AID 1067).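 Also: measures binding of biotinylated aFGF2 protein to printed compounds on slides; z-score merges feature fluorescence and signal-to-noise across triplicate slides.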 The conditions noted are these: higher = more signal.
Assay [4] can be described thus: small molecules captured by biotinylated probe aFGF10 – biochemical, small-molecule microarray, fluorescence 635/667, stem cell growth factor project, primary screen (AID 1071).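 Also: score merges 667 nm spot intensity and signal to noise from triplicate slides.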 The conditions noted are these: higher = more signal.
In assay [5] the target is Neurogenic locus notch homolog protein 2 (Homo sapiens) (UniProt Q04721). In words: small molecules binding Notch2 protein – biochemical, small-molecule microarray, 635 nm fluorescence, stem cell growth factors, primary screen (AID 1073). The conditions noted are these: higher = more signal.
Assay [6] addresses Pro-neuregulin-1, membrane-bound isoform (Homo sapiens) (UniProt Q02297). The assay can be described thus: small molecules binding neuregulin-1 protein – biochemical, small-molecule microarray, fluorescence 635/667, psychiatric disease protein project, primary screen (AID 1075).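 Also: score combines 667 nm spot fluorescence with signal to noise.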 The conditions noted are these: NRG1 binding, 635 nm fluorescence, higher = more signal.
Assay [7] deals with Neuregulin-1 EGF-like domain. In words: small molecules binding NRG1 EGF domain – biochemical, small-molecule microarray, 635 nm fluorescence, primary screen (AID 1081).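 Also: binding of the protein to compounds printed on small-molecule microarray slides.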 The conditions noted are these: higher = more signal.
A short description of assay [8]: FRG1 expression reporter modulators in myotubes – cell-based, C2C12 myotubes, firefly/Renilla luciferase, luminescence, FRG1 inhibition for FSHD, primary screen (AID 1084). The conditions noted are these: FRG1 promoter luciferase, higher = more signal, called active from +8 up or from −8 down.
The nature of assay [9]: small molecules captured by biotinylated probe aFST – biochemical, small-molecule microarray, fluorescence 635/667, stem cell growth factor project, primary screen (AID 1086).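 Also: score merges 667 nm fluorescence with signal-to-noise of each printed compound spot.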 The conditions noted are these: higher = more signal.
A short description of assay [10]: binders of probe aHhip on microarray, primary screen, stem cell growth factor project, biochemical, small-molecule microarray, fluorescence 635/667 (AID 1087).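 Also: score merges spot fluorescence at 667nm with spot signal to noise ratio.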 The conditions noted are these: higher = more signal.
Assay [11] has as its system PRMT1 (protein arginine N-methyltransferase 1). The assay can be described thus: small molecules binding arginine methyltransferase PRMT1 – biochemical, small-molecule microarray, 635 nm fluorescence, primary screen (AID 1088).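 Also: binding of Prmt1 protein to compounds spotted on small-molecule microarray slides.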 The conditions noted are these: higher = more signal.
A short description of assay [12]: growth effects on S. cerevisiae YJM789 – YJM789 clinical isolate, OD600, 24 h, basal, primary screen (AID 1089).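 Also: growth of clinical yeast isolate S. cerevisiae YJM 789 seeded 1000 cells per well; test concentration not given here.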 The conditions noted are these: higher = more signal, called active from +8 up or from −8 down.
Assay [13] can be described thus: S. pombe growth modifiers, basal conditions – strain 972, OD600, 24 h, no modulator, primary screen (AID 1090).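 Also: basal condition with compound alone and no growth modifier present; test concentration not given here.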 The conditions noted are these: S. pombe 972 growth, higher = more signal, called active from +8 up or from −8 down.
Assay [14] can be described thus: budding yeast growth modifiers under rapamycin – strain BY4716, OD600, 96 h, primary screen (AID 1091). Also: test concentration not given here. The conditions noted are these: S. cerevisiae BY4716 + rapamycin, higher = more signal, called active from +8 up or from −8 down.
The target in assay [15] is Torsin-1A-interacting protein 2 (Homo sapiens) (UniProt Q8NFQ8). The assay can be described thus: small molecules binding lysate-expressed LULL1 – cell lysate, human LULL1 lysate, 635/667 nm fluorescence, primary screen (AID 1092).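 Also: score merges per-feature 667 nm fluorescence with signal-to-noise.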 The conditions noted are these: small-molecule microarray, hLULL1 lysate binding, 635 nm fluorescence; higher = more signal.
A short description of assay [16]: optical density change of DRC41 E. coli – strain DRC41, OD650, 24 h, E. coli filamentation project, primary screen (AID 1093).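 Also: MC1000 strain lacking acrAB efflux and sulA so SOS filamentation is blocked; test concentration not given here.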 The conditions noted are these: E. coli DRC41 growth, higher = more signal, called active from +8 up or from −8 down.
Assay [17] in a line: probe aLefty2 binding to arrayed compounds – biochemical, biotinylated probe, 635/667 nm fluorescence, primary screen (AID 1094).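 Also: score merges spot fluorescence near 667 nm with spot signal-to-noise ratio.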 The conditions noted are these: small-molecule microarray, higher = more signal.
Assay [18] has as its system Noggin (protein binding on small-molecule microarray). The assay can be described thus: small molecules binding Noggin protein – biochemical, 635/667 nm fluorescence, primary screen (AID 1095).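 Also: score merges 667 nm feature fluorescence with signal to noise over triplicate slides.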 The conditions noted are these: 635 nm fluorescence, higher = more signal.
Assay [19] deals with Neurogenic locus notch homolog protein 3 (Homo sapiens) (UniProt Q9UM47). The assay can be described thus: small molecules binding NOTCH3 protein – biochemical, 635/667 nm fluorescence, primary screen (AID 1096). The conditions noted are these: small-molecule microarray, 635 nm fluorescence, higher = more signal.
Assay [20] in a line: probe aEGFR binding to arrayed compounds – biochemical, biotinylated probe, 635/667 nm fluorescence, primary screen (AID 1097).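 Also: probe is a biotinylated anti-EGFR antibody binding compounds printed on slides; score combines fluorescence near 667 nm and signal to noise of each spot.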 The conditions noted are these: small-molecule microarray, higher = more signal.

The source made the active and inactive calls.

Torsin-1A-interacting protein 2 (Homo sapiens), sequence (Q8NFQ8 whole entry, looked up): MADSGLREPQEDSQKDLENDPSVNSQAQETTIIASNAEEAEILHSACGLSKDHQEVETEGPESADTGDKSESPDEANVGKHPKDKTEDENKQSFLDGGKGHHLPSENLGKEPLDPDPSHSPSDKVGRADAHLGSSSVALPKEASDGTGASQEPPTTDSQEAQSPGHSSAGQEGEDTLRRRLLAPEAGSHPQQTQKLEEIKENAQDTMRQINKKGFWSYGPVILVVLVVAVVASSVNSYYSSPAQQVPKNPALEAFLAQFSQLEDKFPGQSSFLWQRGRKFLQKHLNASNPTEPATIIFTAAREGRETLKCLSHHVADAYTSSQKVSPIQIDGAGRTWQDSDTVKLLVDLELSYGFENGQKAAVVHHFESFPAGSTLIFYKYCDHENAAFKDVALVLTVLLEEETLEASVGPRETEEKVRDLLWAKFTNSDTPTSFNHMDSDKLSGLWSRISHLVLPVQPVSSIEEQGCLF
Pro-neuregulin-1, membrane-bound isoform (Homo sapiens), sequence (Q02297 whole entry, looked up, the tested form may be a part, canonical isoform): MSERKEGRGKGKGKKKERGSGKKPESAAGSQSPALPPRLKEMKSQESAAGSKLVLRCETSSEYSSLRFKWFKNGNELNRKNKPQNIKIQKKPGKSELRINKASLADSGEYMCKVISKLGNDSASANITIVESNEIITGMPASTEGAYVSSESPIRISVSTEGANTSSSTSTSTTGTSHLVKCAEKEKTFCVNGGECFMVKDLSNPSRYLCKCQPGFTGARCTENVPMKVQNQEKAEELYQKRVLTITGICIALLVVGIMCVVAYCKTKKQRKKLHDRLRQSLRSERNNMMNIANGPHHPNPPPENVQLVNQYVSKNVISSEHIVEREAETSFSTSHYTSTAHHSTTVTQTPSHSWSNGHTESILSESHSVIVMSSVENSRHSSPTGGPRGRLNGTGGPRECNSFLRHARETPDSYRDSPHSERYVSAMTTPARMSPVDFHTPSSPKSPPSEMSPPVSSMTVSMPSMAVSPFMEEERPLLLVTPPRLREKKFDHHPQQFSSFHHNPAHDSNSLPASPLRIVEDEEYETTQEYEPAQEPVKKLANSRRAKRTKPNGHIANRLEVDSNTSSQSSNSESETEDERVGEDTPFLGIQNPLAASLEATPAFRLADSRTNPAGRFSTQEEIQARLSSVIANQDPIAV
Neurogenic locus notch homolog protein 3 (Homo sapiens), sequence (Q9UM47 whole entry, looked up): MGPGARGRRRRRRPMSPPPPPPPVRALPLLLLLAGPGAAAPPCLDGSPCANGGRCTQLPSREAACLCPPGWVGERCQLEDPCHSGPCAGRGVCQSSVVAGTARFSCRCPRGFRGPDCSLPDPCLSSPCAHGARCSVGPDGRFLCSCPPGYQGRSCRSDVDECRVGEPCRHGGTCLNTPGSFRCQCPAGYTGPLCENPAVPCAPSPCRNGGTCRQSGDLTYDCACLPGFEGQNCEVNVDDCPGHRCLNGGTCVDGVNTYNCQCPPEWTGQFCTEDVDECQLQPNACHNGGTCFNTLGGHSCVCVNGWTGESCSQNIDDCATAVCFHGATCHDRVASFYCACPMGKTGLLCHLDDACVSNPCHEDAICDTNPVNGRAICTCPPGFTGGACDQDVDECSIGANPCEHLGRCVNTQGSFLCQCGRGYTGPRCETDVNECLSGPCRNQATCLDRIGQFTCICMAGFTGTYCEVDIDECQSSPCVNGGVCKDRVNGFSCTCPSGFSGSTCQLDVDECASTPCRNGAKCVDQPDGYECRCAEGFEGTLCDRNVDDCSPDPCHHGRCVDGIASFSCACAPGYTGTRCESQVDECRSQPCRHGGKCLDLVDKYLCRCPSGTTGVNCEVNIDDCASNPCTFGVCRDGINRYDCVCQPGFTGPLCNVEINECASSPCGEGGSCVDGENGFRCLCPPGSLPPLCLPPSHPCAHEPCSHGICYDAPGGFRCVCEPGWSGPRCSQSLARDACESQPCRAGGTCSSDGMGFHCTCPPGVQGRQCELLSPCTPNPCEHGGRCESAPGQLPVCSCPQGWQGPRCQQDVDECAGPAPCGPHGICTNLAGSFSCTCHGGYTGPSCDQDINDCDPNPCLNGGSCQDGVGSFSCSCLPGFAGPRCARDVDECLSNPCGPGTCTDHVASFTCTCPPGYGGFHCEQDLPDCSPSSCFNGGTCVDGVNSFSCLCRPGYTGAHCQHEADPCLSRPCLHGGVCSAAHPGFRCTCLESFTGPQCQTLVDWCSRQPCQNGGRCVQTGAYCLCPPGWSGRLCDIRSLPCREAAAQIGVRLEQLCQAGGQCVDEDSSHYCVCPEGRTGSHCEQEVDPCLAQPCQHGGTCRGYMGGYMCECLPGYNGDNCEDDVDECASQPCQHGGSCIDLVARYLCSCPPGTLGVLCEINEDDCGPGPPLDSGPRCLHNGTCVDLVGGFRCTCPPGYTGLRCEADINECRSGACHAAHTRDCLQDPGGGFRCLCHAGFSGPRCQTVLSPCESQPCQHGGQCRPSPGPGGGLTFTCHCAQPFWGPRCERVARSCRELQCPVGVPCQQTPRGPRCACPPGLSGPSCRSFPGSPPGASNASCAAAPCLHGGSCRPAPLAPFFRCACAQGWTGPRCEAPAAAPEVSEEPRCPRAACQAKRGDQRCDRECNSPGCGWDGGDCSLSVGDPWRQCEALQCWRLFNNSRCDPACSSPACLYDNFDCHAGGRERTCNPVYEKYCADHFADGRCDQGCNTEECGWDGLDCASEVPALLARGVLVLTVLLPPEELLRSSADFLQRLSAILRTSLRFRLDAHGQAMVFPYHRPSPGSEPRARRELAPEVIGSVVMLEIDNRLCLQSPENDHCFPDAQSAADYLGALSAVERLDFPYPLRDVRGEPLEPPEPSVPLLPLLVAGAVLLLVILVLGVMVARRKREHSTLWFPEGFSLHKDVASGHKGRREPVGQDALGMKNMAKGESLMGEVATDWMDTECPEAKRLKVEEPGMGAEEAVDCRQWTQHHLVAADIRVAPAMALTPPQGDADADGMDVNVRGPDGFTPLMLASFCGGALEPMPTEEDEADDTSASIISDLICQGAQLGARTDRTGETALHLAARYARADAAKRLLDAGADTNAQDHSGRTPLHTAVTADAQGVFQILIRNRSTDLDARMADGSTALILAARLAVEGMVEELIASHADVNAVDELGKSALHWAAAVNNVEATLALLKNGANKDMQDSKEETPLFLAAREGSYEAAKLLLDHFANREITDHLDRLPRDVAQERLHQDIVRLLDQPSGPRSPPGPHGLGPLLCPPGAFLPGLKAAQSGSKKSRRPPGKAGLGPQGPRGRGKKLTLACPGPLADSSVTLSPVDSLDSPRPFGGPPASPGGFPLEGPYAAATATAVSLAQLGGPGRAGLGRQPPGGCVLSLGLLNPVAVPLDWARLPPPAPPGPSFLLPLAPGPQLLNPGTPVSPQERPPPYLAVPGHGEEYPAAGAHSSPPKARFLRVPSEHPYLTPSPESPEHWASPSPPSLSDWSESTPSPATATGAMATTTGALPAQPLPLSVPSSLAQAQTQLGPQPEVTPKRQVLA

In the case of `O=C1O[C@@H](c2ccccc2)[C@@H](c2ccccc2)N2[C@@H](c3ccc(O)cc3)[C@]3(C(=O)Nc4ccc(C#CC5(O)CCCCCC5)cc43)[C@@H](C(=O)NC[C@H](O)c3ccccc3)[C@H]12`, the composite z-score in assay [1] is 0.107; in assay [2], -0.363; in assay [3] it was -0.0255; in [4], 0.753; in [5] it was -0.226; in assay [6] it was 1.02. Moreover, the composite z-score in assay [7] was 0.538; in assay [9], -0.405; in [10], -0.236; in assay [11], 1.26; in [15], 2.05; in assay [17], -0.242. Further, the composite z-score in [18] is -0.0578; in assay [19] it was -0.0872; in assay [20], -0.162. The z-score in assay [8] is 0.106 (inactive); in assay [12], 0.21 (inactive); in assay [13] it was -0.0625 (inactive); in [14] it was 1.24 (inactive); in assay [16], -0.255 (inactive).
Consider `CC(c1ccccc1)C(O)C1C=CC2C(=O)N(c3ccccc3)C(=O)C2N1Nc1ccc([N+](=O)[O-])cc1` (stereo not given), for which the composite z-score in assay [1] is -0.263; in assay [2] it was 0.031; in [3], -0.0265; in [4], 0.772; in [5] it was 1.62; in assay [6] it was 1.58. Moreover, the composite z-score in assay [7] was 1.11; in [9], 0.745; in [10] it was -0.166; in assay [11], 1.07; in [15] it was 3.55; in [17] it was 0.0249. Further, the results for the composite z-score in [18], in [19] and in [20] were 0.361, 1.09 and -0.027, respectively. For the same molecule, the z-score in assay [8] was -1.32 (inactive); in assay [12], 0.197 (inactive); in assay [13], 1.58 (inactive); in assay [14], 1.78 (inactive); in assay [16] it was 0.1 (inactive).
In the case of `COC(=O)[C@@]1(Cc2ccccc2)[C@H]2c3cc(C(=O)N(C)C)n(Cc4c(CO)[nH]cc(C)c4=O)c3C[C@H]2CN1C(=O)c1ccccc1`, the composite z-score in [1] stood at 0.268; in assay [2] it was 0.311; in assay [3] it was 0.206; in assay [4], 0.528; in assay [5] it was 1.53; in assay [6] it was 1.49. Moreover, the composite z-score was determined as 1.38 in [7]; 0.608 in [9]; 0.0456 in assay [10]; 0.0795 in [11]; 3.13 in assay [15]; 0.163 in assay [17]. Also, the composite z-score was -0.38 in [18], 0.447 in assay [19] and 0.0288 in assay [20]. In addition, the z-score was -0.325 (inactive) in [8]; 0.469 (inactive) in assay [12]; 1.51 (inactive) in assay [13]; 0.0018 (inactive) in assay [14]; -0.633 (inactive) in assay [16].
Regarding `CCOc1cc(C(O)C2C=CC3C(=O)N(c4ccccc4)C(=O)C3N2Nc2ccc(C#N)cc2)ccc1O` (stereo not given), the composite z-score is -0.17 in assay [1]; -0.223 in assay [2]; 0.0024 in assay [3]; 0.11 in assay [4]; 1.27 in assay [5]; 1 in [6]. Also, the composite z-score in [7] is 0.836; in assay [9] it was 0.0472; in assay [10], 0.0139; in assay [11], 0.0034; in assay [15], 3.3; in [17], 0.121. Moreover, the composite z-score in assay [18] was -0.167; in [19], -0.0195; in assay [20], -0.133. In addition, the z-score in assay [8] is 0.163 (inactive); in [12], 0.453 (inactive); in assay [13], 1.15 (inactive); in [14] it was 0.726 (inactive); in assay [16], -0.715 (inactive).
On to `O=C1O[C@@H](c2ccccc2)[C@@H](c2ccccc2)N2[C@@H](c3ccc(O)cc3)[C@]3(C(=O)Nc4ccc(C#CC5=CCCCC5)cc43)[C@@H](C(=O)NC[C@H](O)c3ccccc3)[C@H]12`, for which the composite z-score in [1] is 0.135; in assay [2], 1.76; in [3], -0.0181; in assay [4] it was 0.508; in assay [5] it was 1.52; in [6], 1.2. For the same molecule, the composite z-score is 1.35 in assay [7]; 0.398 in [9]; 0.251 in [10]; 1.54 in assay [11]; 2.55 in assay [15]; -0.0916 in [17]. Moreover, the composite z-score in [18] was determined as 1.22; in assay [19], 1.07; in assay [20] it was 0.12. Also, the z-score was 0.754 (inactive) in [8]; 1.31 (inactive) in assay [12]; 0.18 (inactive) in assay [13]; 2.89 (inactive) in assay [14]; 1.24 (inactive) in assay [16].

(Values after PubChem BioAssay.)
